This note sets out measurements from PubChem BioAssay (NCATS).

Values without a mark were called inactive. Inconclusive results are not listed. Activity calls are given as the source filed them. Unless noted, calls follow the shape of the dose curve; as a rule, active = well fitted curve in the direction sought with a large enough effect; inconclusive = small, poorly fitted or top-dose-only effect, or another doubt; inactive = no such curve, though single readings can be large; an effect the other way counts as inactive or inconclusive.

Assay [1] in a line: qHTS assay for small molecule disruptors of the mitochondrial membrane potential - 1 hr assay (AID 651754; calls by dose curve; also: nearly all actives have a fitted effect of over 35% in size; also: potency is read from the fitted curve at half-maximal effect). In a few lines: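 HepG2, 2,000 cells/well, overnight attachment; cpd or DMSO 1 hr, 37C/5% CO2; Mito-MPS dye 30 min, 37C; fluorescence monomer (490/535) and aggregate (540/590).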
A short description of assay [2]: qHTS assay for small molecule disruptors of the mitochondrial membrane potential - 5 hr assay (AID 651755; calls by dose curve; also: nearly all actives have a fitted effect of over 40% in size; also: potency is read from the fitted curve at half-maximal effect). In a few lines:
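HepG2 cells, attached overnight at 37C, were exposed to compound or DMSO for 5 hr at 37C, 5% CO2. Mito-MPS dye was then added for 30 min, and fluorescence read at 490/535 nm (monomers) and 540/590 nm (aggregates).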
A general note: In qHTS, concentration-response curves come from the screen itself.

Assay [3] concerns the target Tumor necrosis factor (Homo sapiens) (UniProt P01375). Nature of the assay: qHTS assay to identify small molecules that stimulate Tumor Necrosis Factor-alpha (TNF-alpha) secretion (AID 651757; active = well fitted curve in the direction sought with a large enough effect in the signal ratio; the % refers to the signal ratio; also: 0% is about no effect). In a few lines:
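Read-out is HTRF, a TR-FRET sandwich of cryptate- and XL665-labeled anti-TNF-alpha antibodies detecting cytokine secreted by THP-1 cells. Cells had been incubated with test compounds at 37 C for 17 hrs beforehand.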

Assay [4] in a line: qHTS assay for environmental chemicals that activate the Aryl hydrocarbon Receptor (AhR) signaling pathway (AID 651777). Also: % of control where 0% means no effect; nearly all actives have a fitted effect of over 15% in size. To be noted: 1A2-DRE human hepatoma cells, luciferase, 24 h; activation: active compounds read high. The procedure, abridged: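 Reporter gene assay: hepatoma cells with DRE/CYP1A2-luciferase, 24 hr compound incubation at 37 C, 5% CO2, luminescence after One-Glo (30 min, RT).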

Assay [5] concerns the target Peroxisome proliferator-activated receptor alpha (Homo sapiens) (UniProt Q07869). As to the kind of experiment: qHTS assay for small molecule agonists of the peroxisome proliferator-activated receptor alpha (PPARalpha) signaling pathway (AID 651778). Also: % of control where 0% means no effect. To be noted: PathHunter PPARalpha complementation, chemiluminescence, 6 h; active compounds read high. The procedure, abridged:
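Cells plated at 2,000/well and held overnight at 37 C, 5% CO2, then compound added by pin tool for 6 hr; after PathHunter detection reagent and 60 min at room temperature, chemiluminescence from enzyme complementation was read.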

In assay [6] the target is Nuclear receptor ROR-gamma (Homo sapiens) (UniProt P51449). Nature of the assay: qHTS assay for small molecule antagonists of the retinoid-related orphan receptor gamma (ROR-gamma) signaling pathway (AID 651802).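 Also: luciferase reporter luminescence driven by ROR response element; series mostly up to about 92 µM; % is scaled to controls: 0 for no effect and ±100 for the full control effect; nearly all actives have a fitted effect of over 60% in size.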 In a few lines: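 CHO, TET-inducible ROR + RORE-LUC reporter, 1536-well qHTS. Compound pinned, doxycycline added, 16hr 37C/5% CO2. ONE-Glo, 30 min RT, luminescence; signal drop scored as antagonism.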
Chain of Nuclear receptor ROR-gamma (Homo sapiens) (P51449 whole entry, looked up): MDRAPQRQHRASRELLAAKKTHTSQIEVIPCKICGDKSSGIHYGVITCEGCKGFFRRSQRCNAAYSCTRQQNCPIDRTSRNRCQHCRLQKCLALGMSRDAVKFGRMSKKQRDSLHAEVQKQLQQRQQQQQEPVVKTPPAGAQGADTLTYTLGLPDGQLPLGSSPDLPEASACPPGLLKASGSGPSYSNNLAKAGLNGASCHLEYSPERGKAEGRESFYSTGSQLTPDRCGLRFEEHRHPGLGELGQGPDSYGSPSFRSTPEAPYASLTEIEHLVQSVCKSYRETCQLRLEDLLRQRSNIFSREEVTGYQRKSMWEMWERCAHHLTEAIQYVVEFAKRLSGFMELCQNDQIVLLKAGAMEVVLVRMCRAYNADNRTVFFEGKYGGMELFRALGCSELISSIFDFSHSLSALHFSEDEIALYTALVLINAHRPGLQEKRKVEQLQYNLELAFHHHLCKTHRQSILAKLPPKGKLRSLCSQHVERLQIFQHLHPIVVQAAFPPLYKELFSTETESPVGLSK

Assay [7] is described as follows: qHTS assay for small molecule agonists of the antioxidant response element (ARE) signaling pathway measured by Nrf2-dependant transcriptional activity (AID 720636; active = well fitted curve in the direction sought with a large enough effect in the repeat runs; an effect the other way counts as inactive or inconclusive;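 also: HepG2 cells with an ARE-driven luciferase reporter; % of control where 0% means no effect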). In a few lines: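 Nrf2-dependent transcription is measured in ARE-luc HepG2 cells: compound is applied for 16 hr at 37 C after a 6 hr attachment period, and luciferase activity is quantified by luminescence using ONE-Glo.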

A short description of assay [8]: qHTS assay for small molecule agonists of the antioxidant response element (ARE) signaling pathway measured by Nrf2-dependant transcriptional activity - cell viability counter screen (AID 720653; active = well fitted curve in the direction sought with a large enough effect in the repeat runs; an effect the other way counts as inactive or inconclusive; also: % is scaled to controls: 0 for no effect and ±100 for the full control effect). To be noted: ARE-bla HepG2 viability, CellTiter-Glo ATP luminescence, 16 h; active compounds read low. The procedure, abridged: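 ARE-bla HepG2 cells (2,000/well) rested 5 hrs at 37C/5% CO2, then exposed to compounds in DMSO for 16 hrs. Viability was read in the same wells as intracellular ATP by luminescence, 30 min at room temperature after reagent addition.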

Assay [9] can be described thus: qHTS assay for cell viability of the p53RE-bla HCT-116 cell line (AID 743292). Also: % is scaled to controls: 0 for no effect and ±100 for the full control effect; nearly all actives have a fitted effect of over 55% in size. In a few lines: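 ATP-based luminescence, 16 h compound exposure at 37 C, p53RE-bla HCT-116 cells at 4,000/well.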
Assay [10] concerns the target Nuclear receptor subfamily 1 group I member 2 (Rattus norvegicus) (UniProt Q9R1A7). Nature of the assay: qHTS assay for small molecule activators of the rat pregnane X receptor (rPXR) signaling pathway (AID 651751; call rule not given here; also: 0% is about no effect). To be noted: rPXR reporter cells, luciferase (One-Glo), 24 h.
Assay [11] is described as follows: qHTS assay for small molecule activators of the human pregnane X receptor (PXR) signaling pathway (AID 720659; call rule not given here; also: 0% is about no effect).
Assay [12] is described as follows: qHTS assay for cell viability of HEK293 cells (AID 743288). Also: % is scaled to controls: 0 for no effect and ±100 for the full control effect; nearly all actives have a fitted effect of over 50% in size. To be noted: ATP luminescence (CellTiter-Glo), 18 h, active compounds read low. In a few lines: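 Environmental chemicals tested in qHTS format against parental HEK293 cells; 18 h treatment, 37 C; read-out ATP luminescence (CellTiter-Glo), 30 min RT development.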
A short description of assay [13]: qHTS assay for small molecule antagonists of the retinoid-related orphan receptor gamma (ROR-gamma) signaling pathway - cell viability counter screen (AID 720652; active = well fitted curve in the direction sought with a large enough effect in the repeat runs; an effect the other way counts as inactive or inconclusive;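 also: series mostly up to about 92 µM; compound exposure lasted 16 hr before ATP read; % is scaled to controls: 0 for no effect and ±100 for the full control effect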). The procedure, abridged:
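Luminescence from CellTiter-Glo after 30 min at room temperature reported cellular ATP as the cytotoxicity measure. Cells were the CHO reporter line with doxycycline-induced ROR-gamma expression, exposed to compound for 16 hr at 37 C.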

Chain of Tumor necrosis factor (Homo sapiens) (P01375 whole entry, looked up): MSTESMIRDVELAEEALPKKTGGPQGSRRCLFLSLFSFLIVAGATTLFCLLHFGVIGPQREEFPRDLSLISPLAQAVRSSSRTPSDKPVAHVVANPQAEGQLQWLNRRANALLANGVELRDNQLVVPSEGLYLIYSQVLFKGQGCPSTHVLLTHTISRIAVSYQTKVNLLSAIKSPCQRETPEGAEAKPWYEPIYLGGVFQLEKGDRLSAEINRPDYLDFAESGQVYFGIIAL
Chain of Peroxisome proliferator-activated receptor alpha (Homo sapiens) (Q07869 whole entry, looked up): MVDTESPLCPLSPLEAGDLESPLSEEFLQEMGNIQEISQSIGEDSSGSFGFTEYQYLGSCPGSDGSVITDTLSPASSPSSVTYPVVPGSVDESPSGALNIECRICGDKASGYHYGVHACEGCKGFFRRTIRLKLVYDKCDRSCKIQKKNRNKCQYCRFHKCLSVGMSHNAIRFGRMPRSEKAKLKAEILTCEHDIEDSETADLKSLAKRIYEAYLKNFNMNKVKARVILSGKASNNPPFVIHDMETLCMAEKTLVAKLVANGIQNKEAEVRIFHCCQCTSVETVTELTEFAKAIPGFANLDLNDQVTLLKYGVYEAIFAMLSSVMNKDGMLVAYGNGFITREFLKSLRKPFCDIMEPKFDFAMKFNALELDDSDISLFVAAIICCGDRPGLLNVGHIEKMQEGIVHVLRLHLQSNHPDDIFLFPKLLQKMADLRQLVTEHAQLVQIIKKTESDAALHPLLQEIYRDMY
Chain of Nuclear receptor subfamily 1 group I member 2 (Rattus norvegicus) (Q9R1A7 whole entry, looked up): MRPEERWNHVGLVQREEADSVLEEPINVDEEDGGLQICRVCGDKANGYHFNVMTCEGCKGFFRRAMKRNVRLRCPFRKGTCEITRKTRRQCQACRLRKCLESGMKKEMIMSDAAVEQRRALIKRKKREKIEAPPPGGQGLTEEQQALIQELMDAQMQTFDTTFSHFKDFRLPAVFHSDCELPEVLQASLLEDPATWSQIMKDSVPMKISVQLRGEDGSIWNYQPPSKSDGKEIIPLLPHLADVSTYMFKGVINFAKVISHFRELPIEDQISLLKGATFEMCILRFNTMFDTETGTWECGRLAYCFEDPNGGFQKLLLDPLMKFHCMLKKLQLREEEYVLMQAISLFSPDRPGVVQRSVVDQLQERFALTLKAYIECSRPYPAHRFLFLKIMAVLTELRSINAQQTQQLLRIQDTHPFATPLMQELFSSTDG

With `Cc1cc(C)cc(N)c1`, the Potency result in assay [1], in [2], in [3], in [6] and in [9] was “inactive” in each case. The activation in assay [4] is 2.65%. Also, the max response is -1.33% in [5], -5.34% in assay [8] and 9.8% in [10]. Moreover, the compound was called inactive in assay [7] and in assay [11].
For `CCCCC(=O)N(C)C`, the Potency entry in assay [1], in assay [2], in [3], in [6] and in [9] was “inactive” in each case. For the same compound, the activation in assay [4] was 1.62%. The max response was -3.71% in assay [5], -1.17% in assay [8], -5.96% in assay [12] and -1.49% in assay [10]. Also, the compound was classed as inactive in assay [7] and in assay [11].
Turning to `CCCOCC(C)O` (stereo not given), the Potency entry in [1], in [2], in assay [3], in assay [6], in assay [13] and in assay [9] was “inactive” in each case. In addition, in [4], the activation is 1.17%. Further, the max response in assay [5] is -5.25%; in assay [8], 8.24%; in assay [10], -0.746%. In addition, the compound was classed as inactive in assay [7] and in [11].
Consider `CCCCCCCCCCCCC1CO1` (stereo not given), for which the Potency result in [1], in assay [2], in assay [3], in assay [6], in assay [13] and in [9] was “inactive” each time. In addition, the activation in [4] was 0.974%. The max response in assay [5] was -4.01%; in [8], 1.04%; in assay [12] it was -4.83%; in assay [10], 4.9%. Besides, the result in [7] and in [11] was inactive.
Take `C=C(C)C(=O)OCC(C)C`: the Potency result in [1], in assay [2], in assay [3], in assay [6] and in assay [9] was “inactive” throughout. In addition, in [4], the activation was -0.68%. Also, the max response in assay [5] was -4.6%; in assay [8] it was -3.35%; in assay [12], 2.75%; in assay [10] it was 5.41%. Besides, the outcome in assay [7] and in [11] was inactive.
For `O=C1C=CCCC1`, the Potency result in assay [1], in assay [2], in assay [3], in [6], in assay [13] and in assay [9] was “inactive” each time. Further, the activation in assay [4] is 0.397%. The max response in [5] is 2.89%; in assay [8] it was 4.99%; in [10], 0.149%. In addition, the result in assay [7] and in assay [11] was inactive.
`O=P(O)(OCc1ccccc1)OCc1ccccc1`: the Potency entry in [1], in [2], in assay [3], in assay [13] and in assay [9] was “inactive” each time. In [4], the activation is 1.44%. The max response was 1.76% in [5], 2.28% in assay [8], -11.9% in assay [12] and 3.16% in assay [10]. Besides, the outcome in assay [7] and in assay [11] was inactive.
As for `C/C=C(/C)C#N`, the Potency result in assay [1], in [2], in assay [3], in [6] and in assay [9] was “inactive” in each case. In [4], the activation is 1.73%. For the same compound, the max response in assay [5] was -2.14%; in assay [8], -5.17%; in assay [10] it was 8.65%. Besides, the call in [7] and in assay [11] was inactive.
With `Cc1cccc(C(=O)O)c1`, the Potency entry in [1], in assay [2], in assay [3], in [6], in assay [13] and in assay [9] was “inactive” in each case. Besides, in assay [4], the activation is 0.807%. The figures for the max response in assay [5], in [8] and in assay [10] were -3.59%, -0.706% and -5.92%, respectively. Besides, the call in [7] and in [11] was inactive.
As to `CC(C)(O)C(=O)O`, the Potency entry in assay [1], in assay [2], in assay [3], in assay [6], in assay [13] and in assay [9] was “inactive” throughout. Moreover, the max response in assay [5] was 4.71%; in assay [8], 1.81%; in assay [12], 1.23%; in assay [10], 0.872%. Moreover, the outcome in [7] and in assay [11] was inactive.
On to `CC(=O)c1ccc([N+](=O)[O-])cc1`, for which the Potency result in assay [1], in assay [2], in assay [3], in [13] and in assay [9] was “inactive” each time. In addition, in [4], the activation is 0.202%. In addition, the max response in assay [5] was -2.88%; in assay [8], 19%; in assay [12] it was 5.77%; in assay [10], -4.15%. Besides, the call in [7] and in assay [11] was inactive.
On to `Cc1ccc2c(c1[N+](=O)[O-])C(=O)c1ccccc1C2=O`, for which the Potency is 1.88 µM (active) in [1] and 1.33 µM (active) in assay [2]. The Potency result in assay [3], in assay [6] and in [9] was “inactive” throughout. Moreover, the max response is -3.62% in [5], -12.9% in assay [8] and 5.79% in assay [10].
Take `CC(C)(C)OCC1CO1` (stereo not given): the Potency result in assay [1], in [2], in assay [3], in [13] and in assay [9] was “inactive” throughout. Besides, in assay [4], the activation is 2.26%. Also, the max response in [5] is -5.74%; in assay [8], 11%; in assay [12] it was -0.898%; in assay [10], 0.0184%. Moreover, the compound was called inactive in assay [11].
